# Results published in PubChem BioAssay.
# Activity calls are given as the source filed them.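 Rule for the calls, unless noted: active = NADPH fluorescence slope more negative than the mean of all samples by about 3 SD, 99.7% confidence; inactive = the rest.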
# Key:
# [1] = inhibitors of TNFa-induced NFkB p65 translocation, primary screen, imaging, HUVEC, MLSMR starter and 10KST1 sets (AID 438;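 active = inhibition above 20% together with a positive visual image hit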;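 note: compound added about 3h40 before a 20 min TNFalpha stimulation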;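 for inhibition: signal is the nuclear over cytoplasmic p65 intensity ratio per well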); settings: HUVEC TNFa-induced p65 nuclear translocation; cell count: measured here: nuclei count (cytotoxicity indicator), at 2.08 µM; inhibition: at 2 µM, stronger effect = higher value, 0% TNFa-plus-vehicle, 100% no-TNFa wells
# [2] = inhibitors of mutant huntingtin aggregation, primary screen, imaging, exon1htt(103Q)mCFP cells, high-content imaging (AID 483;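 active = visual image review flags a hit and inhibition of aggregation exceeds 20%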;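 note: compound exposure lasted 3 days before fixation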;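 for nuclei count: percent of the per-plate median nuclei count of sample wells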); settings: exon1htt(103Q)mCFP cell line, aggregate imaging, at 2 µM; inhibition of aggregation: stronger effect = higher value; nuclei count: measured here: cell count, toxicity
# [3] = inhibitors of E-selectin induction by TNFa, primary screen, imaging, HUVEC, immunofluorescence, MLSMR starter and 10KST1 sets (AID 487;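 active = visually confirmed hit in the image check and inhibition above 20%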;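 for inhibition: signal is fraction of cell area covered by stained E-selectin grains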;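 for nuclei count: 100% = median nuclei count of all wells on the same plate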); settings: HUVEC TNFalpha-induced E-selectin immunofluorescence imaging, at 2 µM; inhibition: stronger effect = higher value; nuclei count: measured here: cell number, toxicity
# [4] = molecular target: Voltage-gated potassium channel subunit beta-2 (Rattus norvegicus) (UniProt P62483); assay: KvBeta enzyme negative modulators, primary screen, biochemical, NADPH fluorescence (AID 622;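 active = fluorescence slope higher than the sample average by over 3 SD, cut at about -0.22 in these data, passing the limit was not always enough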;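 note: slope of raw intensity against log time taken from 70 to 1610 s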); settings: recombinant KvBeta, 4-cyanobenzaldehyde reduction, at 10 µM, stronger effect = higher value
# [5] = molecular target: Voltage-gated potassium channel subunit beta-2 (Rattus norvegicus) (UniProt P62483); assay: KvBeta positive modulators, primary screen, biochemical, NADPH fluorescence (AID 623); settings: Recombinant KvBeta, NADPH fluorescence decrease slope, 10 min; at 10 µM; stronger effect = lower value;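 note: fluorescence intensity change per second fitted from 20 to 320 s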
# [6] = molecular target: Alpha-2C adrenergic receptor (Homo sapiens) (UniProt P18825); assay: modulators of alpha2C/GIRK thallium flux, primary screen, cell-based, HEK293 alpha2C/GIRK1/2 (AID 624;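 active = fluorescence slope after compound addition differing from the mean of all screened samples at 99.7% confidence, in either direction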;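 note: slope of fluorescence ratio to pre-addition baseline per second over 15 to 24 s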); settings: thallium flux BTC fluorescence, at 10 µM, actives lie on both sides
# [7] = inhibitors of Sendai virus-induced IRF3 signaling, primary screen, TLR/RLR signaling modifier project, cell-based, Sendai virus stimulus, luciferase, 10K MLSCN set (AID 602276;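 active = inhibition at or above 50% at 10 µM; inactive = inhibition below 50%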;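 note: firefly luciferase from ISG56 promoter only with Renilla not read in this screen; 0% = Sendai virus plus DMSO and 100% = medium plus DMSO without virus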); settings: HEK293 RL24 IRF3 luciferase reporter, at 10 µM, stronger effect = higher value
# [8] = inhibitors of poly I:C-induced TLR3 signaling, primary screen, cell-based, poly I:C stimulus, luciferase, 10K MLSCN set (AID 602277;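 active = inhibition of the reporter signal at or above 50%; inactive = inhibition below 50%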); settings: HEK293-TLR3 RL24 IRF3 luciferase reporter, at 10 µM, stronger effect = higher value
# Chain of Voltage-gated potassium channel subunit beta-2 (Rattus norvegicus) (P62483 whole entry, looked up): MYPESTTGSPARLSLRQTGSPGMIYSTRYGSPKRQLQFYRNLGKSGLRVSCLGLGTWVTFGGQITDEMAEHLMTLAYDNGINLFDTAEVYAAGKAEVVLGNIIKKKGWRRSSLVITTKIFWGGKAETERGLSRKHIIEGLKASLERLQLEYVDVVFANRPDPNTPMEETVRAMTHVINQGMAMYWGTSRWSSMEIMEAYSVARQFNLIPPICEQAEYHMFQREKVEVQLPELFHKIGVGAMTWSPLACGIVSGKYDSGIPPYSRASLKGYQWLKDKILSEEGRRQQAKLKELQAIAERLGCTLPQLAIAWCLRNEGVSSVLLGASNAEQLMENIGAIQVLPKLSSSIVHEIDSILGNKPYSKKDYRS
# Chain of Alpha-2C adrenergic receptor (Homo sapiens) (P18825 whole entry, looked up): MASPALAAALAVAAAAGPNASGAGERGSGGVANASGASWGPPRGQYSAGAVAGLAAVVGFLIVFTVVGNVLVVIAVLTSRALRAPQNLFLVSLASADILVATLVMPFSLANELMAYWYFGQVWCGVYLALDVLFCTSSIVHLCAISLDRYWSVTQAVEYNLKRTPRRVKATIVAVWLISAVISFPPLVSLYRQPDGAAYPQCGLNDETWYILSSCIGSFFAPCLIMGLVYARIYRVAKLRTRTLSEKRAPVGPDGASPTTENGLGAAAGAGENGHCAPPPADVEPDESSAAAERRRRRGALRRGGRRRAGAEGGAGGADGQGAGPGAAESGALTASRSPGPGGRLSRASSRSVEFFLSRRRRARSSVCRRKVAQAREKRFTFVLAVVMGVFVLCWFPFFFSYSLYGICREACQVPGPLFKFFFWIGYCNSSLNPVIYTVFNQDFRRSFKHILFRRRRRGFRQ
SMILES,cell count [1],inhibition [1],inhibition of aggregation [2],nuclei count [2] [%],inhibition [3],nuclei count [3] [%],fluorescence slope [4],NADPH fluorescence slope [5],slope [6],inhibition [7],inhibition [8]
CCCN1C2CCCC1CC(NC(=O)Nc1cccc(C(C)=O)c1)C2 (stereo not given),418,-10.3% (inactive),-17% (inactive),97,-138% (inactive),180,-0.637 (inactive),1.7e-05 (inactive),0.00567 (inactive),23.1% (inactive),37.8% (inactive)
CC1CN(C(=O)c2scc3c2OCCO3)CC(C)O1 (stereo not given),190,-5.4% (inactive),0.7% (inactive),75,11.5% (inactive),77,-0.598 (inactive),-1.6e-05 (inactive),0.00693 (inactive),17.3% (inactive),20.4% (inactive)
Cc1cccc(NS(=O)(=O)c2cc(C(=O)OCC(=O)Nc3cc(C)on3)ccc2C)c1,427,7.9% (inactive),3.7% (inactive),99.6,,125,-0.498 (inactive),-3.2e-05 (inactive),0.00536 (inactive),25.1% (inactive),2.98% (inactive)
CC(=O)Nc1nc(=S)ss1,568,-7.2% (inactive),1.3% (inactive),60.9,-28.4% (inactive),120,-0.486 (inactive),-2.6e-05 (inactive),0.00751 (inactive),10.3% (inactive),14.9% (inactive)
O=C(OCc1nnc(-c2ccc(Cl)cc2)o1)c1ccc(=O)n(Cc2ccccc2)n1,413,1.7% (inactive),3% (inactive),99.3,,160,-0.44 (inactive),-5e-05 (inactive),0.00426 (inactive),-5.01% (inactive),-8.16% (inactive)
Clc1ccc2nc(N3CCCCC3)[nH]c2c1,706,5.6% (inactive),11.3% (inactive),98.7,-82.5% (inactive),102,-0.446 (inactive),-6.8e-05 (inactive),0.00544 (inactive),-26% (inactive),-98.5% (inactive)
Cn1c(=O)[nH]c(=O)c2c1nc(NCCCn1ccnc1)n2Cc1cccc(Br)c1,663,-12.9% (inactive),8.6% (inactive),68.9,-53.6% (inactive),112,-0.403 (inactive),-2.8e-05 (inactive),0.006 (inactive),16.8% (inactive),26.1% (inactive)
